# Test results as given in the supplement of paper PMC10646978.
# ± gives the standard deviation.
# Tested on: RAW-Dual (murine macrophage reporter line)
# Experiment: NF-kB reporter (SEAP) activity fold change vs agonist alone; higher = enhanced NF-kB activity
# Settings: modulator concentration 10 µM; agonist: MPLA […]
# How it was run: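 RAW-Dual murine macrophage reporter cells were plated at 50 000 per well in 384-well plates, pin-transferred compound to 10 μM final, and pre-incubated for 1 hour at 37 °C before a PRR agonist was added and the cells incubated overnight. NF-κB activity was read from supernatant SEAP with QUANTI-Blue at 620 nm absorbance, and IRF activity from Lucia luciferase with QUANTI-Luc by luminescence. Each signal was expressed as fold change by dividing by the mean agonist-only control on the same plate. Two replicate plates were averaged, with errors obtained by propagation.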
row,Structure (SMILES),NF-kB reporter
1,CN(C(=O)c1cncc(F)c1)C1CN(c2ccc3nnc(C4CC4)n3n2)C1,0.83 ± 0.082
2,Cc1ncc(CC(=O)N2CCC(c3ccccc3Cl)S(=O)(=O)CC2)s1 (stereo not drawn),0.972 ± 0.032
3,O=C(C=Cc1ccc(O)cc1)c1ccc(O)cc1O,1.74 ± 0.12
4,Cc1cccc(C(=O)ON=C(c2ccncc2)c2ccc([N+](=O)[O-])cc2)c1,1.06 ± 0.099
5,CCOC(=O)C1=C(C)NC(=S)NC1c1ccccc1OCc1ccccc1 (stereo not drawn),0.965 ± 0.058
6,O=C(C1COCC(=O)N1Cc1ccccc1)N1CCN(c2cccc(Cl)c2)CC1 (stereo not drawn),1.08 ± 0.064
7,COC(=O)C1=CN(CC2CCCO2)C=C(C(=O)OC)C1c1cccc(F)c1 (stereo not drawn),1.05 ± 0.098
8,CCOC(=O)[C@H](CCc1ccccc1)N[C@H]1CCc2ccccc2N(CC(=O)O)C1=O [Prestw-1129],0.941 ± 0.06
9,NC(CO)(CO)CO.O=C(c1ccccc1)c1ccc2n1CCC2C(=O)O (stereo not drawn),0.977 ± 0.14
10,COc1ccc(C2C3=C(CC(c4ccccc4)CC3=O)Nc3ccccc3N2C(=O)C(C)C)cc1OC (stereo not drawn),1.01 ± 0.071
11,Cl.N=C(N)NC(=O)c1nc(Cl)c(N)nc1N,0.891 ± 0.063
12,O=Cc1cn(CCOc2ccc(Br)cc2)c2ccccc12,1.59 ± 0.22
13,N#Cc1c(N=Cc2ccc(Br)cc2)sc2c1CCCC2,0.964 ± 0.033
14,COc1c2c(nc3ccccc13)OC(C(C)(O)COC(C)=O)C2 (stereo not drawn),0.953 ± 0.11
15,Cc1ccc(OCCCOc2cccc3cccnc23)c(C)c1,1.62 ± 0.11
16,O=S(=O)(c1ccc(F)cc1)n1cccc1,1.09 ± 0.096
17,C[C@@H]1COC(Nc2ccc3ncnc(Nc4ccc(OCc5nccs5)c(Cl)c4)c3c2)=N1,0.84 ± 0.065
18,NCCCC[C@H](N[C@@H](CCc1ccccc1)C(=O)O)C(=O)N1CCC[C@H]1C(=O)O,0.97 ± 0.033
